Data as given in paper PMC7862700, “An all-to-all approach to the identification of sequence-specific readers for epigenetic DNA modifications on cytosine”.

What was measured:
Assay in all cases: DAPPL (digital affinity profiling via proximity ligation, sequencing); 10 mM Tris-HCl pH 7.5, 50 mM NaCl, 1 mM DTT, 4% glycerol, room temperature, 30 min; GST-TFs on glutathione beads, 16-mer random dsDNA library, 0.1% formaldehyde crosslink after washing; high values mean tight binding
Conditions in all cases: protein: recombinant; tags: N-terminal GST; dsDNA, one strand shown
FLI1 = target: T1, FLI1 (Homo sapiens, UniProt Q01543 1-452)
T1 sequence: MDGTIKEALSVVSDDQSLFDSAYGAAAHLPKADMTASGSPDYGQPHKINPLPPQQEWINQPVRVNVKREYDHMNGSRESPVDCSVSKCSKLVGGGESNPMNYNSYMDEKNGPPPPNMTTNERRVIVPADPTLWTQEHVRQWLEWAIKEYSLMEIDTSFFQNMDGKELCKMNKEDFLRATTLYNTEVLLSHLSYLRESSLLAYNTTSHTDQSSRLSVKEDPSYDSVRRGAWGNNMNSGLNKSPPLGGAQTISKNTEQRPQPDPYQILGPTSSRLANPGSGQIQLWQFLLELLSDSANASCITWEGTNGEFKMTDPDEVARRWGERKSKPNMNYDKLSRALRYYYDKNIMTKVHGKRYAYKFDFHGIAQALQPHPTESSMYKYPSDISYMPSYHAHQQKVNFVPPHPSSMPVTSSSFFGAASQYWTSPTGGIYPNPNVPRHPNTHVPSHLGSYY
Summary of the method: (§1)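 Human transcription factors were made in yeast as GST fusions, captured on glutathione beads and barcoded with DNA. With a tag-only sample included, the pool was incubated with 200 nmole of a random double-stranded 16-mer DNA library in Tris/NaCl/DTT/glycerol buffer at room temperature for 30 min, then crosslinked with 0.1% formaldehyde after washing, ligated by proximity, amplified and sequenced. For binding signal, each hexamer's read frequency for a factor is divided by its frequency for the tag-only sample.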

ELK1 = target: T2, ELK1 (Homo sapiens, UniProt P19419 1-428)
T2 sequence: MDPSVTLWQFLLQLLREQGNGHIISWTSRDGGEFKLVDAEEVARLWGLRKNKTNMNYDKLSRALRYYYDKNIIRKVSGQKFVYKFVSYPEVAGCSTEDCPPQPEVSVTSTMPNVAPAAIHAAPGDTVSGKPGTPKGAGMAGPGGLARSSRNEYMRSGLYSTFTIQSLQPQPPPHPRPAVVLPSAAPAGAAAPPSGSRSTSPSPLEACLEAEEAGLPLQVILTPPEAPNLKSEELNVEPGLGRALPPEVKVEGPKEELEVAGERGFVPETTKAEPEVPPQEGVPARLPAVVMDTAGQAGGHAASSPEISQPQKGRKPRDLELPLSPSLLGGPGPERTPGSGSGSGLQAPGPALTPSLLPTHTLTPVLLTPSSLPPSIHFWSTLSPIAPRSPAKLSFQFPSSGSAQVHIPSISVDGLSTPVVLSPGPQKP
Summary of the method: as §1

EHF = target: T3, EHF (Homo sapiens, UniProt Q9NZC4 1-300)
T3 sequence: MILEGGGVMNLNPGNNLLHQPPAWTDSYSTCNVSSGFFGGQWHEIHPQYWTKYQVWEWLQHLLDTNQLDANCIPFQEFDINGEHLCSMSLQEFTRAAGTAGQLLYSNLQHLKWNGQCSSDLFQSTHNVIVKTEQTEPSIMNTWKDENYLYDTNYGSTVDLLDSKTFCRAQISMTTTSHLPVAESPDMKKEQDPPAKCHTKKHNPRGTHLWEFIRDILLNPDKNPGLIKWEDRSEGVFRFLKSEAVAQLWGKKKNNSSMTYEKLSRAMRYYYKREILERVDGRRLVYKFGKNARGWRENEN
Summary of the method: as §1

SPIB = SPIB (Homo sapiens, UniProt Q01892 1-262)
Sequence of SPIB (Q01892 whole entry): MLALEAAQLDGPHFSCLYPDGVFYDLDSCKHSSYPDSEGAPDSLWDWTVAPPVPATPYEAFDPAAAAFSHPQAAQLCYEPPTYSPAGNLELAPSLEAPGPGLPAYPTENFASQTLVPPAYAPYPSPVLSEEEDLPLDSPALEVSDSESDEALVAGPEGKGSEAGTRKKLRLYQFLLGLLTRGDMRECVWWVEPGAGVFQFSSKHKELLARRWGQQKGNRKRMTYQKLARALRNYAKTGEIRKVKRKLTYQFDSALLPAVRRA
Summary of the method: as §1

SPIC = target: T4, SPIC (Homo sapiens, UniProt Q8N5J4 1-248)
T4 sequence: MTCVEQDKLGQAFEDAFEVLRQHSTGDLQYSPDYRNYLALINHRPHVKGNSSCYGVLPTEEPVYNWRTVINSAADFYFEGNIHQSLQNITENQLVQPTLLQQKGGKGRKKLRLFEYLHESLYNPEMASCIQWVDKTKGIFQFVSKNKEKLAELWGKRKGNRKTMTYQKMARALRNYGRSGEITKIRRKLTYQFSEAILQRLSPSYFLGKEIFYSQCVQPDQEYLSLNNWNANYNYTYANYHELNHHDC
Summary of the method: as §1

ELK4 = target: T5, ELK4 (Homo sapiens, UniProt P28324-2 1-405)
T5 sequence: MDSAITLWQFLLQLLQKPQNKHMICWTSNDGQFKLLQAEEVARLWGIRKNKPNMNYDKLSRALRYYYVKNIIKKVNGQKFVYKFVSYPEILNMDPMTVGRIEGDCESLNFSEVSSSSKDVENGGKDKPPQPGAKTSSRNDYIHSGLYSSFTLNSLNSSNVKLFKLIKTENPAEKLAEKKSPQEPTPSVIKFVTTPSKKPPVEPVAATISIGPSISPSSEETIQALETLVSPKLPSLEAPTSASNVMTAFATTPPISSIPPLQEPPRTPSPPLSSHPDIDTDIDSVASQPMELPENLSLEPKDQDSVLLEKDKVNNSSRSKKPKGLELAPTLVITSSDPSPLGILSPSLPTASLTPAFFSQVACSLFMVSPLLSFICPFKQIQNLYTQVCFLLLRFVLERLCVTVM
Summary of the method: as §1

ETV7 = target: T6, ETV7 (Homo sapiens, UniProt Q9Y603 1-341)
T6 sequence: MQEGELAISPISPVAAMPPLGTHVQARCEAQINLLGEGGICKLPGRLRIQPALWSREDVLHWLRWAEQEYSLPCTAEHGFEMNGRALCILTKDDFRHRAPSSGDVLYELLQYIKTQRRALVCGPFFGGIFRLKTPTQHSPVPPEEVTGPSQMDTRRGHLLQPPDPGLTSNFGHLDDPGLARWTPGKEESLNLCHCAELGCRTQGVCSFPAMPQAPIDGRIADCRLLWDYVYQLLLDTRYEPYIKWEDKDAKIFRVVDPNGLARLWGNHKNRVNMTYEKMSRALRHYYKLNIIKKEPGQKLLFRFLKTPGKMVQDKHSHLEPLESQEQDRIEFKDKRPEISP
Summary of the method: as §1

ETV3 = target: T7, ETV3 (Homo sapiens, UniProt P41162-2 1-143)
T7 sequence: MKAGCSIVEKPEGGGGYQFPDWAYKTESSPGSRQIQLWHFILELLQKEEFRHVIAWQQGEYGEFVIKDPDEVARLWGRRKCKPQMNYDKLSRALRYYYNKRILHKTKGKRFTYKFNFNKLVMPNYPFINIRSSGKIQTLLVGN
Summary of the method: as §1

ETV2 = target: T8, ETV2 (Homo sapiens, UniProt O00321 1-342)
T8 sequence: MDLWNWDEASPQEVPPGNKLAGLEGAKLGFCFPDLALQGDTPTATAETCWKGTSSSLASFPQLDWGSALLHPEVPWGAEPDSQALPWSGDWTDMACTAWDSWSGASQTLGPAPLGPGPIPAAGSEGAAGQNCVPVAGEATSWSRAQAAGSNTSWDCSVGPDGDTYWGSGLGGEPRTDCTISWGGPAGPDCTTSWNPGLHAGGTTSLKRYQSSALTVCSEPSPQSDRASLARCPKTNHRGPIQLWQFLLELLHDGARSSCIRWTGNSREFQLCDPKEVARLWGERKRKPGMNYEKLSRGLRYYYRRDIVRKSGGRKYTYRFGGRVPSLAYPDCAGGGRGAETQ
Summary of the method: as §1

ETV3L = target: T9, ETV3L (Homo sapiens, UniProt Q6ZN32 1-361)
T9 sequence: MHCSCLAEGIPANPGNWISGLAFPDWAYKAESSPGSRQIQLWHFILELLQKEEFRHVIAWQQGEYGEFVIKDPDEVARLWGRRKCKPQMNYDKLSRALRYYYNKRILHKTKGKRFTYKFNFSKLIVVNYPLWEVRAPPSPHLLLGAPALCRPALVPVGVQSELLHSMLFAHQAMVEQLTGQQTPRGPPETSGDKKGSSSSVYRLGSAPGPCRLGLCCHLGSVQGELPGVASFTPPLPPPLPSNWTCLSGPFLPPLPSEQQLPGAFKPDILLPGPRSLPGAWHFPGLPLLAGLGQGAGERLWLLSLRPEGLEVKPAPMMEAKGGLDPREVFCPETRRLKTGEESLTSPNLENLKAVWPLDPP
Summary of the method: as §1

Row | Sequence | binding signal (FLI1) | binding signal (ELK1) | binding signal (EHF) | binding signal (SPIB) | binding signal (SPIC) | binding signal (ELK4) | binding signal (ETV7) | binding signal (ETV3) | binding signal (ETV2) | binding signal (ETV3L)
1 | GCAGCC | 1.01 fold enrichment (6-mer frequency, TF over GST control) | 1.05 fold enrichment (6-mer frequency, TF over GST control) | 1.03 fold enrichment (6-mer frequency, TF over GST control) | 1.08 fold enrichment (6-mer frequency, TF over GST control) | 1.03 fold enrichment (6-mer frequency, TF over GST control) | 1.11 fold enrichment (6-mer frequency, TF over GST control) | 1.02 fold enrichment (6-mer frequency, TF over GST control) | 1 fold enrichment (6-mer frequency, TF over GST control) |  | 
2 | TCGTTA | 1 fold enrichment (6-mer frequency, TF over GST control) |  |  |  | 1.02 fold enrichment (6-mer frequency, TF over GST control) |  | 1.06 fold enrichment (6-mer frequency, TF over GST control) |  | 1.08 fold enrichment (6-mer frequency, TF over GST control) | 1.01 fold enrichment (6-mer frequency, TF over GST control)
